This is an account of results in the supplement of paper PMC12632987.

T1: USP38, Q8NB14
T1 chain: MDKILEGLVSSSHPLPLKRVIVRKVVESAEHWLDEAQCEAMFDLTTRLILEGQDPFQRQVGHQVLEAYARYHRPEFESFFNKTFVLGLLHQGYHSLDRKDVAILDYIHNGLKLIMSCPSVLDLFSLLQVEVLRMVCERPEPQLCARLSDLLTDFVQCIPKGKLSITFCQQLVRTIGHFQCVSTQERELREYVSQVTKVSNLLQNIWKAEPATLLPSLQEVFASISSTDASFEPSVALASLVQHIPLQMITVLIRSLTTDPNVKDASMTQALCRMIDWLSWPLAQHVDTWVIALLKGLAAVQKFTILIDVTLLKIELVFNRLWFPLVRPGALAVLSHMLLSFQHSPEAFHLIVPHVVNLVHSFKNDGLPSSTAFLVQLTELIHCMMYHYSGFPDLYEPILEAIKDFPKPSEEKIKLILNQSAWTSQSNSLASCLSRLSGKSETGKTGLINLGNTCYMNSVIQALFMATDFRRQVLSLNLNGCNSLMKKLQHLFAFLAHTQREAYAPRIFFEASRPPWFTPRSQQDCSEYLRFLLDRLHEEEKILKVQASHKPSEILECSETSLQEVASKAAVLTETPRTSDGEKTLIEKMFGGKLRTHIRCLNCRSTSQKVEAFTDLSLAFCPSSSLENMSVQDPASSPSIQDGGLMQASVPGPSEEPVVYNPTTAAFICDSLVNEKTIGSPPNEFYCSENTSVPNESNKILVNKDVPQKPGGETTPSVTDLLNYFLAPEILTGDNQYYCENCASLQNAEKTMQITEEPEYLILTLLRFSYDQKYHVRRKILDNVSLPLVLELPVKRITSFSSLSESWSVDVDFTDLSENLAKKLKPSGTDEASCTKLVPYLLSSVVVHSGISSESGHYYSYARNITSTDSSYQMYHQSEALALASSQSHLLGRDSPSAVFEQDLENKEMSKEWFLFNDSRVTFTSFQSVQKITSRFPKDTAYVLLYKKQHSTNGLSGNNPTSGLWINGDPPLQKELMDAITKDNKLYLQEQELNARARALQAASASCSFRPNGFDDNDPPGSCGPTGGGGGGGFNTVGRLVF

B1: usp_38_diff_out_16_109_179 (protein)
chain: SAQAEADRAFAEAAIANFEALAADAEAELARLKARGASPEVLAAYQALADTARAAAAALRAALAAGEDLRAATNAKWDEVGAKAAEAAELRRAEVRRRSA
B2: usp_38_diff_out_16_25_192 (protein)
chain: SVEALLRAHDLLGEAAGYILEAKEHKDSPKARELLEKAIKSLEEALRVMKEELKIDEEKAEEIEKLIKEAKKLLKEGAPVEEVIKVLEEAVDKAADALAE
B3: usp_38_diff_out_16_109_176 (protein)
chain: SAQAEADRAFAEAVVANLRALAEDAEARLARLEARGASPAVLAAYRDLADTARAAAAALEEAIAAGEDLRAIANAQWDRVGAAAARAADLLRAEVDARSA
B4: usp_38_diff_out_16_25_197 (protein)
chain: SVEALLEAHDLIGRAAGYVLRARESEDPEEQRKLLREALEHLEEALKLLEEKLKIDPEKAKEIKKLIEEAKKLLEEGAPIEEVIAVVEKAIDLAVDALNE
B5: usp_38_diff_out_16_13_187 (protein)
chain: SELEKLLKKLEELTKKAEEKKKELEKLIKEGAPKEEIREKLEELRELLIEAAGTILEIRNLMVEKANEEQRKKAREKLKEAEEKLNEAINLYVEKELELA
B6: usp_38_diff_out_16_109_173 (protein)
chain: SQQAEGDRLFAEAAAANFRSLAEDAEAALARAKERGASPEVLAALQDLADTAKAAADTIEKTIADGGDLRATTDAQWDAVGAAAARADAIRRAEARARSD
B7: usp_38_diff_out_16_109_181 (protein)
chain: SAEEEAAREYAEAAVANFRALAADAEARLARLEARGASPEVLAAYRDLAATARAAAAALEAAIAAGEDLRAAADAQWDAVGAAAARAAEIRRAEVRRRSA
B8: usp_38_diff_out_16_109_178 (protein)
chain: SAEDEANVEYAKAVIENLEKLAEEAEAELKRLQARGASAEVLAAYQKLADLAKEAAERLKKALAEGKDLRAIADEEWDRVGAAAAEAAELRQQEVRARSA
B9: usp_38_diff_out_16_25_190 (protein)
chain: NVEALLRAHDELGRAAGYIVLAREHADSPEVKELLREAIESLERALRIAEEELHIPEEVAEKVKKLIEEAKKLLEEGADPEEVIKKLEEALDLLAEALAE
B10: usp_38_diff_out_16_109_175 (protein)
chain: SAQAEADRAFAEAAIANFRSLAADARARLARLEARGASPEVLAAYADLAATATAAAAALEAALAAGEDLRAAANAAWDAVGAAAARAARLLQEEVRRRSA
B11: usp_38_diff_out_16_109_172 (protein)
chain: SADAEADRLLAEAAIENLRALAEEARRELERLEAKGASEEVLAAYRALAETAEAAAATIEAALAAGKDIRATTDAQWDAVGAAAARASELREAEARARSA
B12: usp_38_diff_out_16_109_174 (protein)
chain: SAQEEADREYALAVIENLKKLAKEAEEELKKLKARGASEEVLKAYEELAKTAKEAAKALEEALKAGEDLRAIANEKWDEVGKKAAEAAELLREEVRRRSA
B13: usp_38_diff_out_16_25_196 (protein)
chain: EVEALLRAHDEIGRAAGLVLRAREEEDPERQRELLREALEHLRRALEILREELRVDEETARELEELIERAERLLEEGAPAEEVIAVIEEAIDLAVDALAE
B14: usp_38_diff_out_16_25_200 (protein)
chain: SVEALLEAHDHLGEAAGHILRAKESKDEEEKKKLLEEAIKHLEKALKIMKEKLKIPEEVAEEIEKKIERAKKLLEEGAPFEEVIKELEEAIDLAAKALAA
B15: usp_38_diff_out_16_25_189 (protein)
chain: SVEALLKAHEELGEAAGYIVQARENKDKPEARELLKKAIESLEKALEILEKELKIDEKVAKEIREKIERARKLLEEGKPVEEVIKELEEALDLAIEALAK
B16: usp_38_diff_out_16_109_184 (protein)
chain: SADEEADRLLAEASIKNFRDLSKDARAEAERLKARGASQAVIDAYNELAKTAEAAAEEIEKALEAGEDLRAVTDAQWDKVGAAAKKANDLRRAEARARTA
B17: usp_38_diff_out_16_109_177 (protein)
chain: SAQEEADREYAEAVIKNLKELAKEAKERLKKLEEKGASEEVLKAYKELAETAKKAAERLEKALKAGEDLRKIADEEWDKVGAAAAKAAEILREEVRKKSE
B18: usp_38_diff_out_16_25_191 (protein)
chain: SVEALLRAHDKLGEAAGYILQAKEKKDSEEARKLLEKAVKALEEALKILVEELKIDPKDAEEIEKLIKEAKKLLKEGAPVEEVIKVLEKAVDAAAKALAK
B19: usp_38_diff_out_16_25_194 (protein)
chain: EVEALLKAHDEIGWAAGKLLEAKESKDPEEQKKLLEEALKHLEKALKILKEELKIDEETLKKIEELIKKAKKLLKEGAPFEEVIKTLEEAIDLAVDALNK
B20: usp_38_diff_out_16_37_203 (protein)
chain: SAAEVEALMARLREAVERARELIERARRAIEEGADEAEIERLLEEATRALEEAGRALAEILLLDPARYPEARALYDETAARFGEVVAEARDARRERRARA
B21: usp_38_diff_out_16_109_182 (protein)
chain: AAEEEAARLLAEASIANFEALAEEARAQLAKAQARGASPEVLAALQDLADTARAAAAAIRRALEAGEDLRAVTDAQWDAVGAAAARANRLREAETDARSA
B22: usp_38_diff_out_16_25_193 (protein)
chain: NVEALLRAHDALGRAAGYVVRARELGESPEARELLREAIRALREALRILREELRIPEEVARRIEEAIERAERLLEAGEPVEEVIEALEEAIDLAAAALAA
B23: usp_38_diff_out_16_25_201 (protein)
chain: EVEALLEAHDHLGDAAGYVLRAKESEDEEERKRLLREALESLRRALDILRERLHIPEEEAERIEALIEEAERLLEEGAPFEEVIAVVEEAIDLAAEALAR
B24: usp_38_diff_out_16_25_199 (protein)
chain: NVEALLKAHDELGKAAGYILEAREHLDSPEVKELLEKAIEHLEEALKIMKEELKIPQETAKKIQELIEKAKKLLEEGADPEEVIKALEEAIDAAADALAS
B25: usp_38_diff_out_16_109_185 (protein)
chain: AAQREADRALAEAAIANFRALAAEARARAAALRARGAPQAVIDAYDDLAATADAAAAALEAALAAGEDLRAAVDREWDAVGAAAAAAEALRRAATAARSA
B26: usp_38_diff_out_16_109_171 (protein)
chain: SADEEADRLLAEAAIRNLRALAEAAEAELEKLEARGASPEVLAAYRDLAELARRAAEEIERALEEGRDLRETTDREWDRVGAAAARAAELRRAEARRRSA
B27: usp_38_diff_out_16_25_188 (protein)
chain: NVEALLEAHHHLGLAAGYIVLAKEHKDSEKAREYLEKAIEHLEEALRILEEELNIDEETAEEIRKLIEKAKKLLKEGAPVEEIIKLLEEAIDLMAKALAE
B28: usp_38_diff_out_16_109_186 (protein)
chain: SEQAESDRLLAEAAIANFKALAADARAEAARLKAKGASQAVIDAYNALADTATAAAAALEAALAAGEDLRATLDAQWDAVGAAAAAARDLREAETAARSA
B29: usp_38_diff_out_16_109_183 (protein)
chain: SADEEAARLLAEASIKNFRNLAKEAQAALAKAQARGASADVLAALQDLADTAKAAAERIEKAIKEGKDLLAVTNAEWDAVGAAAARARELREAETRARSA
B30: usp_38_diff_out_16_25_195 (protein)
chain: SVEALLRAHDLIGRAAGLVLRARESEDPEEQRRLLEEAIRHLEEALELLKEELKIDEETAEKIEKLIEEARRLLEEGAPFEEVIKVLEEAIDLAVDALAK
B31: usp_38_diff_out_16_25_202 (protein)
chain: EVEALLRAHDELGEAAGYILRARESEDEEERKKLLREALESLEKALDIMKKELKIPEEVAKKIQELIDEAKEKLEAGAPFEEVIKLLEEAIDLAAEALAA
B32: usp_38_diff_out_16_109_180 (protein)
chain: SAEAEADKAYAEAVIANLEALAKAAEAELKKLKARGASPEVLAAYQALRDTAKAAAATLKAALAAGEDLRAIADAQWDAVGAAAAAAAALRRAEVAARSA

The experiment has as its target T1, USP38, Q8NB14. In words: median log2 fold change of GCK-ALFA target abundance (FLAG IP / Myc IP barcode read proportion) (log2 ratio); each designed protein is fused to an ALFA-tag nanobody in HEK293 cells to bring the named protein to FLAG-tagged glucokinase (GCK); Myc marks an untargeted standard; higher = target protein stabilised (more abundant). To be noted: target protein: 3xFLAG-MCP-GCK-ALFA reporter; HEK293 landing pad (RPLP). In short, it runs like this:
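The readout is target abundance, the per-binder median log2 ratio of FLAG to Myc barcode read proportions. It came from HEK293 landing-pad cells carrying a recombined ALFA-nanobody-fused binder library, induced with 2 μg mL^−1 doxycycline and transfected with a plasmid for a FLAG-tagged target and a Myc-tagged standard. After 48 h, lysates were immunoprecipitated with anti-FLAG and anti-Myc, and circular RNA barcodes were reverse transcribed, amplified and sequenced. Each barcode needed a proportion of at least 10^−7 in both replicates and each binder at least 3 barcodes per replicate, a pseudocount of 10^−6 was added, and the replicates were pooled.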
As for B1, the “median log2 fold change” value is -0.0762. The result for B2 reads 0.243; that for B3, 0.125. As for B4, the “median log2 fold change” value is 0.179.

For the molecule B5, the “median log2 fold change” value was -0.622. Take B6: the “median log2 fold change” value was -0.0935. For B7, the “median log2 fold change” value is -0.515. Take B8: the “median log2 fold change” value worked out at 0.375. The figure for B9 is 0.107; for B10 it is -0.756; for B11 it is -0.0926.

Take B12: the “median log2 fold change” value was -0.105.

In the case of B13, the “median log2 fold change” value was 0.215.

For the molecule B14, the “median log2 fold change” value was determined as 0.457. The figure for B15 is 0.371; for B16 it is -0.0394; for B17 it is 0.0634.

For the molecule B18, the “median log2 fold change” value is 0.0845. The figure for B19 is 0.00535. The result for B20 reads -0.344; that for B21, 0.0957; that for B22, 0.174.

With B23, the “median log2 fold change” value was 0.237.

As for B24, the “median log2 fold change” value is 0.324.

With B25, the “median log2 fold change” value was -0.358. The result for B26 reads -0.352; that for B27, 0.00197; that for B28, 0.0614. B29: the “median log2 fold change” value was -0.397. The figure for B30 is 0.188; for B31 it is 0.316; for B32 it is -0.191.
